Laboratory results from PubChem BioAssay AID1835 (Johns Hopkins Ion Channel Center, 2009).
About 750 (31%) of roughly 2,400 compounds were called active.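 The calls were made as follows: active = median signal gain over dofetilide-blocked control wells reaching their mean plus 3 SD, so readout 1 at least 0; inactive = the rest.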 Some of the results follow.

Biological target: Voltage-gated inwardly rectifying potassium channel KCNH2 (Homo sapiens) (UniProt Q12809)
Test: modulators restoring hERG flux under dofetilide – cell-based, thallium flux, duplicate retest, dofetilide IC70, confirmation (AID 1835)
Details: hERG cell line, FluxOR thallium flux, dofetilide-blocked; at 10 µM; active compounds read high

Chain of Voltage-gated inwardly rectifying potassium channel KCNH2 (Homo sapiens) (Q12809 whole entry, looked up): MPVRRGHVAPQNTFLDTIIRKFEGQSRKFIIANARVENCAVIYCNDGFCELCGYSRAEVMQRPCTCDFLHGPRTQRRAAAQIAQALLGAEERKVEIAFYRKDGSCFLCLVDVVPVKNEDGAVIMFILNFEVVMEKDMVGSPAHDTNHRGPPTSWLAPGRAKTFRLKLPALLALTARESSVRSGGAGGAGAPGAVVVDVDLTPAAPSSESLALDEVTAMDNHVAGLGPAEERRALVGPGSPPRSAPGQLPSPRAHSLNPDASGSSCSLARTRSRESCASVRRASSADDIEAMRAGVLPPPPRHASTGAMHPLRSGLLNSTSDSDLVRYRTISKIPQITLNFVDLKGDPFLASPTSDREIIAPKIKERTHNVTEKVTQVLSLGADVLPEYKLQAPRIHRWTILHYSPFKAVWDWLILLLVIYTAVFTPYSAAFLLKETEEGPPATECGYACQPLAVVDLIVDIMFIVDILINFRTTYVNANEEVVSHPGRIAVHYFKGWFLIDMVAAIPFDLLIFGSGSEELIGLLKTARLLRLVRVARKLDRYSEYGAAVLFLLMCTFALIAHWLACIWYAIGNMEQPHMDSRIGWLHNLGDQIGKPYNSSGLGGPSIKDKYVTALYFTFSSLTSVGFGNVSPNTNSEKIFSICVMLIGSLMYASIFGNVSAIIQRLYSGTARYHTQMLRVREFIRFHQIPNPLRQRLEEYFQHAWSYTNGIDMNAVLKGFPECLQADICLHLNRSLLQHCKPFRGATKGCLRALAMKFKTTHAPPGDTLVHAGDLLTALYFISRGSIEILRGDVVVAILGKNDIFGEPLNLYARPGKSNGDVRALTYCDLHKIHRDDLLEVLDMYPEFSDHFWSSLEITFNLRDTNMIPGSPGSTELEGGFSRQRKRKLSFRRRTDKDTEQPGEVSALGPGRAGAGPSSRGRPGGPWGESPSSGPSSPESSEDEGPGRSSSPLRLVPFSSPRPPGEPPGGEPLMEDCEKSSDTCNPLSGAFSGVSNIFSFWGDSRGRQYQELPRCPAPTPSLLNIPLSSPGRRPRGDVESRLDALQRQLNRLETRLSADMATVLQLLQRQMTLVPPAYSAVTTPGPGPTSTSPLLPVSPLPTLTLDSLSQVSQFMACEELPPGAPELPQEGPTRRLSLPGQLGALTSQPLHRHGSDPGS

Row | Structure (SMILES) | activity increase over dofetilide control, less the hit threshold
1 | O=C(CCNS(=O)(=O)c1ccc(Cl)cc1)OCC(=O)N1CCN(C(=O)c2ccco2)CC1 | -17% (inactive)
2 | N#C/C(=N/Nc1ccc([N+](=O)[O-])cc1)C(=N)N1CCCCC1 | -20% (inactive)
3 | S=c1[nH]nc(Cc2ccc(Br)cc2)n1/N=C/c1ccc(Cl)cc1 | -5% (inactive)
4 | CN(Cc1cnn(C)c1)C(=O)C1CCC(=O)N(Cc2cccc(C(F)(F)F)c2)C1 (centres undefined) | -10% (inactive)
5 | CCSc1nnc(NC(=O)Cn2cnc3c2c(=O)n(C)c(=O)n3C)s1 | -22% (inactive)
6 | O=[N+]([O-])c1ccc(Cl)c(/C=N/Nc2nc(N3CCOCC3)nc(N3CCOCC3)n2)c1 | -18% (inactive)
7 | COc1ccc(OC(=O)Cc2cccc3ccccc23)cc1 | -13% (inactive)
8 | COc1ccc(/C=C/C(=O)Nc2ccccc2C(=O)O)cc1OC | 18% (active)
9 | O=C(O)c1ccccc1NC(=O)C1CCN(S(=O)(=O)c2cccc3nsnc23)CC1 | -3% (inactive)
10 | Fc1cccc(/C=N/Nc2ccc3ccccc3n2)c1 | -7% (inactive)
11 | COCCN1C(=O)C(=O)/C(=C(/O)c2ccc(S(=O)(=O)N3CCOCC3)cc2)C1c1ccc(OC)c(OC)c1 (centres undefined) | -17% (inactive)
12 | C=CCn1c(SCC(N)=O)nc2scc(-c3ccc(C)o3)c2c1=O | -19% (inactive)
13 | COc1cccc(C(=O)NNC(=O)C(=O)Nc2ccc(C)c(Cl)c2)c1 | 54% (active)
14 | O=C(CNC(=S)NC(=O)c1ccc(Br)o1)c1ccccc1 | -3% (inactive)
15 | Cc1nn(C(=O)CNC(=O)c2ccccc2)c(C)c1C | -17% (inactive)
16 | O=C1c2ccccc2C(=O)N1c1cccnc1 | -12% (inactive)
17 | CCCCCCCC/C=C\CCCCCCCC(=O)O | 22% (active)
18 | COc1cc(NS(=O)(=O)c2ccc(NC(=S)Nc3ccccc3)cc2)nc(OC)n1 | -26% (inactive)
19 | CCOc1ccccc1NC(=O)C(=O)CC(=O)c1ccc(OC)cc1 | 16% (active)
20 | CCN(CC)S(=O)(=O)c1ccc2[nH]c(=O)cc(C(=O)Nc3cccc(C(C)=O)c3)c2c1 | -4% (inactive)
21 | O=C1N(CN2CCN(Cc3ccccc3)CC2)c2ccccc2C12OCCCO2 | -4% (inactive)
22 | Cc1cccc(N2C(=O)C(O)=C(C(=O)c3cccs3)C2c2cccc(Oc3ccccc3)c2)n1 (centres undefined) | -12% (inactive)
23 | CCOC(=O)c1c(NS(C)(=O)=O)sc2c1CCC(C)C2 (centres undefined) | 21% (active)
24 | CC(C)(C)c1ccc(/C=N/NC(=S)Nc2cccnc2)cc1 | -11% (inactive)
25 | CN(C)c1oc(-c2ccccc2[N+](=O)[O-])nc1C#N | -15% (inactive)

Row | Structure (SMILES) | activity increase over dofetilide control, less the hit threshold
26 | CCOC(=O)C1=C(Cc2ccc(C)cc2)C(=O)c2ccccc2C1=O | 17% (active)
27 | Cc1cccc(N=Cc2cc(Br)cc(Cl)c2O)c1 | 5% (active)
28 | Cc1c(C)n(CCN(C)C)c2ccc(C(=O)OCCN(C)C)cc12 | -7% (inactive)
29 | COc1cc(OC)cc(-c2nc3ccccc3c(=O)n2OC(=O)c2ccc(Br)cc2)c1 | -26% (inactive)
30 | CCn1nnnc1SCC(=O)N1c2ccccc2Sc2ccccc21 | -17% (inactive)
31 | Cc1ccc2c(Cl)cc(Cl)c(OCC(=O)NC3CCS(=O)(=O)C3)c2n1 (centres undefined) | -15% (inactive)
32 | Cc1cc(C)nc(SCc2nnc(SCC(=O)Nc3nc(-c4ccccc4)cs3)n2-c2ccccc2)n1 | -19% (inactive)
33 | Cc1ccc(CS(=O)(=O)c2ncc(Cl)c(C(=O)Nc3nnc(C)s3)n2)cc1 | -19% (inactive)
34 | O=S(=O)(c1ccc(F)cc1)N1CCN(c2ccc(F)cc2)CC1 | -15% (inactive)
35 | O=C(COC(=O)c1cnccn1)c1ccc(Cl)cc1 | -9% (inactive)
36 | Nc1nonc1-n1nnc(C(=O)N/N=C/c2cccc(Cl)c2Cl)c1CN1CCCC1 | 5% (active)
37 | Cc1ccc(-n2c(C)cc(C(=O)CN3CCOCC3)c2C)cc1 | -6% (inactive)
38 | CCN1C(=O)/C(=C/N2CCc3ccccc32)SC1=S | -9% (inactive)
39 | Cn1c(=O)c(Sc2ccccc2)c(O)c2ccccc21 | 2% (active)
40 | CC(=O)C1C(=O)c2c(cccc2[N+](=O)[O-])C1=Nc1ccccc1C (centres undefined) | -20% (inactive)
41 | Cc1cc(C)nc(NS(=O)(=O)c2ccc(NC(=O)Cc3ccccc3)cc2)n1 | -5% (inactive)
42 | Oc1c(N=NC(=S)Nc2ccccc2F)c2ccccc2n1Cc1ccccc1 | 36% (active)
43 | Cc1ccc(NC(=S)NC(=O)c2ccc(-c3ccccc3)cc2)cc1 | -2% (inactive)
44 | CC1(C)CC(NC(=O)c2ccc(Cl)cc2Cl)CC(C)(C)N1 | 2% (active)
45 | COc1ccc(C(=O)N(CN2CCCC2=O)c2ccc(C)cc2)cc1 | -1% (inactive)
46 | CC(=O)Nc1ccc(S(=O)(=O)N2CCC(NC(=O)c3ccccc3)CC2)cc1 | -17% (inactive)
47 | COc1ccc(Br)cc1CNc1ccccc1 | -21% (inactive)
48 | Cc1nonc1CN(C)C(=O)c1ccc(OC2CCN(Cc3ccccn3)CC2)cc1 | 3% (active)
49 | N=C1C(=O)OCC1c1cc(Cl)ccc1NC(=O)Nc1ccccc1 (centres undefined) | -9% (inactive)
50 | C/C(=N\NC(=O)c1cc2ccccc2cc1O)c1ccccn1 | -10% (inactive)

Row | Structure (SMILES) | activity increase over dofetilide control, less the hit threshold
51 | C=CCn1c(=S)[nH]c2ccc(Br)cc2c1=O | 10% (active)
52 | CSc1nc2c(c(=O)[nH]1)C(c1ccc(Cl)cc1)CC(=O)N2 (centres undefined) | 113% (active)
53 | COc1cc(OC)cc(C(=O)NNC(=O)C(=O)Nc2cc(OC)c(Cl)cc2OC)c1 | 68% (active)
54 | Cc1nn(C)c(C(=O)NC(=S)Nc2ccccc2Br)c1Cl | 27% (active)
55 | Cc1cc2c(cc(C(=O)OC(C(=O)NCc3ccco3)C(C)C)n2C)o1 (centres undefined) | 2% (active)
56 | C=C(C)CNC(=S)NN=C1c2ccccc2-c2ccccc21 | 15% (active)
57 | O=C(OCc1ccccc1)C1=NNC2C(=O)N(c3ccc(Br)cc3)C(=O)C12 (centres undefined) | -2% (inactive)
58 | O=C(Nc1ccc(N2CCOCC2)cc1)c1ccc(S(=O)(=O)N2CCCCC2)cc1 | -10% (inactive)
59 | CC(=O)Nc1ccc(S(=O)(=O)NC2(C(F)(F)F)C(=O)Nc3c2c(=O)[nH]c(=O)n3C)cc1 (centres undefined) | -10% (inactive)
60 | COc1cccc(C(=O)NNC(=O)C(=O)Nc2ccc(C)cc2)c1 | 56% (active)
61 | CCOC(=O)N1CCN(C(=O)CSc2nc3c([nH]c4ccccc43)c(=O)n2CC)CC1 | 0% (inactive)
62 | CC1CCCCC1NC(=S)NC(=O)c1sc2ccccc2c1Cl (centres undefined) | 5% (active)
63 | O=C1OC(/C=C/c2ccccc2)=NC/1=C/c1ccco1 | -15% (inactive)
64 | O=C(OCCNc1ccc(C(F)(F)F)cc1[N+](=O)[O-])c1cc2ccccc2oc1=O | -10% (inactive)
65 | O=C(Nc1cccnc1)c1cc(-c2cccs2)on1 | -16% (inactive)
66 | O=C(NC(=S)N1CCN(c2c(Cl)cccc2[N+](=O)[O-])CC1)c1cccs1 | 2% (active)
67 | Nc1ccc2c(c1)C(=O)C(=O)c1ccccc1-2 | 10% (active)
68 | CC(=O)NCCc1nc2cc(NC(=O)c3ccc(Cl)cc3)ccc2n1C | -9% (inactive)
69 | C/C(=N\Nc1cc(N2CCOCC2)ncn1)c1cccc([N+](=O)[O-])c1 | -24% (inactive)
70 | CCOC(=O)c1cnn(-c2nc(SC)nc3sc4c(c23)CCCC4)c1N | -1% (inactive)
71 | CCCOc1ccc(C(=O)N(CC(C)C)c2c(N)n(Cc3ccccc3)c(=O)[nH]c2=O)cc1 | -7% (inactive)
72 | CC1=C(C#N)C(Nc2cc(C)ccn2)(C(F)(F)F)C(=O)N1 (centres undefined) | -10% (inactive)
73 | CN(C)/C=C/C(=O)c1ccc(Cl)cc1Cl | -11% (inactive)
74 | Cc1c(C(=O)N/N=C/c2ccccn2)nnn1-c1nonc1N | -14% (inactive)
75 | CSc1nc(-c2ccccc2)[nH]c(=S)c1C(C)=O | 61% (active)

Row | Structure (SMILES) | activity increase over dofetilide control, less the hit threshold
76 | Cc1nc2ccccc2n1-c1ccccc1 | 3% (active)
77 | COc1cc(/C=N/n2cnc3scc(-c4cccs4)c3c2=O)cc(OC)c1OC | -5% (inactive)
78 | O=C(NNc1nc2c(F)cccc2s1)c1cc(=O)c2ccccc2o1 | 6% (active)
79 | Nc1nc(O)c(N=Nc2ccc(S(N)(=O)=O)cc2)c(=O)[nH]1 | 6% (active)
80 | CCOC(=O)CN1N=C(/C=C/c2ccc(OC)cc2)CCC1=O | -25% (inactive)
81 | CCOC(=O)Cn1cc(C=O)c2ccccc21 | -17% (inactive)
82 | CCC(=O)Nc1cc(-c2nnc(OC)c3ccccc23)ccc1N1CCOCC1 | -1% (inactive)
83 | NC(=O)C1CCN(C(=O)CC(c2ccccc2)c2ccccc2)CC1 | -17% (inactive)
84 | O=C(O)/C=C/C(=O)Nc1ccc(OC(F)(F)F)cc1 | -3% (inactive)
85 | O=C(NC(=S)Nc1cccc(Cl)c1N1CCOCC1)c1cccs1 | -5% (inactive)
86 | Cc1ccc(/C(O)=C2\C(=O)C(=O)N(Cc3cccnc3)C2c2ccccc2[N+](=O)[O-])cc1 (centres undefined) | -26% (inactive)
87 | CCOC(=O)c1c(NC(=S)NC)sc2c1CCCC2 | 42% (active)
88 | CC1CCc2c(sc(NS(=O)(=O)c3ccccc3)c2C(=O)OC(C)C)C1 (centres undefined) | 7% (active)
89 | Cc1ccc(OCCC(=O)OC(C)C(=O)NC2CC2)cc1 (centres undefined) | -12% (inactive)
90 | CC1Cc2ccccc2N1C(=S)NC(=O)c1ccc(Cl)cc1Cl (centres undefined) | 55% (active)
91 | O=C(O)COc1ccccc1/C=C1\SC(=S)N(NC(=O)c2ccccc2O)C1=O | -11% (inactive)
92 | CCCn1nnnc1NC(=O)c1cc(Cl)ccc1Cl | -8% (inactive)
93 | CC(C)(C)c1cc(-c2n[nH]c(=S)n2-c2ccccc2F)n[nH]1 | 7% (active)
94 | OC(CNCCc1ccc(C(F)(F)F)cc1)COc1cccc2ccccc12 (centres undefined) | -22% (inactive)
95 | CN(C(=O)CSc1ncnc2sc(-c3ccccc3)cc12)C1CCS(=O)(=O)C1 (centres undefined) | 82% (active)
96 | O=c1c(-c2ccccc2)nc(-c2ccccc2)cn1O | 33% (active)
97 | Cc1cc(C(=O)NCCN2C(=O)S/C(=C\c3cccs3)C2=O)ccc1[N+](=O)[O-] | -1% (inactive)
98 | COC(=O)c1sc(NC(=S)NC(=O)c2ccccc2F)nc1C | -3% (inactive)
99 | Clc1ccc(Cc2ccccc2)nn1 | -10% (inactive)
